697 NFkB inh – inhibitors of PMA/ionomycin-induced NF-kB reporter, 697 cells, primary screen, B-cell NF-kB inhibitor project, cell-based, luminescence, uHTS | 697 B-cell NF-kB luciferase reporter, 16 h | inhibition, % at 4 µM | 330,000 compounds, 0.33% hits | AID 435022, 2010; in the data active means inhibition above about 35%
aSyn 5UTR inh – MLPCN primary screen, SNCA 5' untranslated region. AID 1813, 2009. 300,000 compounds, 0.82% hits. alpha-synuclein 5'UTR reporter, inhibitor activity. inhibition, % (tested at 7.5 µM); in the data active means inhibition above about 60%; inconclusive means no clear call, values can overlap the other calls;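 further: H4 neuroglioblastoma cells stably carrying SNCA 5'UTR luciferase fusion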
H9c2 TAG inh – inhibitors of triacylglycerol accumulation, primary screen, cell-based, uHTS, fluorescence, H9c2; inhibition, % at 12.5 µM; H9c2 cells, Nile Red lipid (TAG) fluorescence; cells loaded with 200 µM oleic acid; AID 651582, 2012; 230,000 compounds, 0.66% hits;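 active means pattern-corrected inhibition of lipid staining of at least 50% with the nuclear-stain viability signal not falling by more than 50%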
Shn3 3UTR inh – reduction of Shn3 3'UTR firefly luciferase signal, primary screen, Schnurri-3 inhibitor project, cell-based, Clone20 osteoblasts, set 2. Clone20 osteoblast Shn3 3'UTR firefly luciferase, 24 h. inhibition, % at 12.5 µM. 360,000 compounds, 0.52% hits. AID 588674, 2011;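 active means mean inhibition of at least 75% with every replicate also reaching 75%; inconclusive means mean inhibition at least 75% but some replicate below; inactive means mean inhibition below 75%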
Gli-Sufu antag – Gli-Sufu pathway antagonists, primary screen, luciferase luminescence, Sufu-KO-LIGHT cells, uHTS; Sufu-KO-LIGHT fibroblasts, Gli luciferase reporter luminescence; inhibition, % at 5 µM; 340,000 compounds, 0.74% hits; AID 588413, 2011;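 active means inhibition above about 55%, limit read from the data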
Jurkat NFkB inh – inhibitors of induced NF-kB luciferase reporter, primary screen, TCR NF-kB activation inhibitor project, cell-based, luminescence, uHTS | Jurkat, PMA/ionomycin-induced NF-kB luciferase reporter | inhibition, % at 4 µM | AID 435003, 2010 | 330,000 compounds, 0.53% hits; in the data active means inhibition above about 50%
Jurkat NFkB conf – PMA/ionomycin-induced NF-kB reporter inhibitors, Jurkat retest, confirmation, T-cell NF-kB inhibitor project, cell-based, luminescence, single concentration | Jurkat NF-kB luciferase, 16 h | shares compounds with Jurkat NFkB inh | 2,700 compounds, 27% hits | inhibition, % at 4 µM;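 active means inhibition reaching about 45% at 4 µM in either replicate, limit read from the data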
Of the large screens only hits and unclear results are named; the others gave an inactive call (follow-up assays come after a bar, where shown). Hits are enriched below; roughly 2.3% of the tested compounds scored in any of these assays.

Cc1ccc(N(C)S(=O)(=O)c2ccc(-c3cnc(C4CC4)o3)cc2)cc1	aSyn 5UTR inh 84, Jurkat NFkB inh 52 (no result: H9c2 TAG inh) | Jurkat NFkB conf 52
c1ccc(CSc2ccc(-c3ccccn3)nn2)cc1	none | Jurkat NFkB conf inactive
c1ccc2oc(-c3csc(N4CCOCC4)n3)cc2c1	none | Jurkat NFkB conf inactive
COc1cccc(C(=O)/C=C/Nc2cccc(O)c2)c1	none (no result: H9c2 TAG inh) | Jurkat NFkB conf inactive
Cc1ccc(S(=O)(=O)N2CCCCC2CCNC(=O)C(=O)NCc2ccccc2)cc1 (stereo not drawn)	Jurkat NFkB inh 63 | Jurkat NFkB conf inactive
O=S(=O)(c1ccccc1)N1CCN=C1SCc1cccnc1	none
CCOc1ccccc1C(=O)N1CCN(c2cccc(Cl)c2)CC1	aSyn 5UTR inh 95, Gli-Sufu antag 59, Jurkat NFkB inh 81 (no result: H9c2 TAG inh) | Jurkat NFkB conf inactive
O=C(NCCc1ccc(Cl)cc1)c1ccc2c(c1)OCCO2	none (no result: H9c2 TAG inh) | Jurkat NFkB conf inactive
CCCCn1c(=O)[nH]c2nc3cc(NC(C)=O)ccc3nc2c1=O	none
Cc1cc(-c2ccc3c(c2)COc2c4ccccc4nn2-3)on1	none | Jurkat NFkB conf inactive
Cc1ccc(C(=O)N2NC(c3ccc(F)cc3)C3C(=O)N(c4ccc(C)c(C)c4)C(=O)C32)cc1 (stereo not drawn)	none (no result: H9c2 TAG inh)
COc1ccc(C(=O)Nc2cc(C(F)(F)F)ccc2Cl)cc1OC	none (no result: H9c2 TAG inh)
O=C(Nc1cccnc1)c1ccc(COc2ccccc2Cl)o1	none
O=C(C#Cc1ccccc1)Nc1ccc(F)cc1	none (no result: H9c2 TAG inh)
O=[N+]([O-])c1ccc(N2CCN(Cc3ccc(Br)o3)CC2)cc1	Jurkat NFkB inh 52 | Jurkat NFkB conf inactive
CC(C)(C)NC(=O)C1CC1(c1ccccc1)c1ccccc1 (stereo not drawn)	none (no result: H9c2 TAG inh)
CC1CCN(C(=O)c2cc3c(ccc4ccccc43)o2)CC1	none (no result: H9c2 TAG inh) | Jurkat NFkB conf inactive
O=C(Nc1nnc(CC(=O)N2CCOCC2)s1)c1cccs1	none
O=C(Oc1ccc2ccccc2c1)c1ccco1	none
COc1ccc(N2C(=S)N(C(=O)c3ccccc3)C(=Nc3ccccc3)C2=Nc2ccccc2)cc1	none (no result: H9c2 TAG inh) | Jurkat NFkB conf inactive
COc1ccc(C)cc1Nc1n[n+](-c2ccccc2)c(-c2ccc(OC)c(OC)c2OC)s1	none
CCC(=O)NCc1cc(-c2nn(C)c(=O)c3ccccc23)ccc1C	none
O=C(c1ccccc1)c1cnc(-c2ccc(Cl)cc2)s1	none | Jurkat NFkB conf inactive
COc1ccc(OC)c(C(=O)NC(CC(N)=O)c2ccc(NCCN3CCCC3)c([N+](=O)[O-])c2)c1 (stereo not drawn)	none
CN(Cc1ccccc1)C1=CC(=[N+]2CCCCC2)CC(C)(C)C1	Gli-Sufu antag 85, Jurkat NFkB inh 69 | Jurkat NFkB conf 66
Cc1ccc(C2=NN(C(=O)CSc3nccn3C)C(c3ccco3)C2)cc1 (stereo not drawn)	Jurkat NFkB inh 63 | Jurkat NFkB conf inactive
COc1ccc(CCNC(=O)c2ccccc2)cc1	none
O=C(CSc1ccc(-c2ccco2)nn1)NCc1ccc(Cl)cc1	none (no result: H9c2 TAG inh)
Cc1ncc(CO)c(/C=N/NC(=O)c2ccc(O)cc2)c1O	none (no result: H9c2 TAG inh)
COc1ccccc1C(=O)Nc1c[nH]c(=O)[nH]c1=O	none
CCN=c1scc(C)n1/N=C/c1ccc(O)c(O)c1O	none (no result: H9c2 TAG inh)
COc1ccc(CC(=O)NC(C)c2nnc(SCC(=O)Nc3ccccc3F)n2C)cc1 (stereo not drawn)	none
Cc1ccc(NC(=O)C2=C(c3ccccc3)S(=O)(=O)CCS2(=O)=O)cc1	Shn3 3UTR inh 96, Jurkat NFkB inh 63 | Jurkat NFkB conf inactive
CCOC(=O)c1ccc(N2CCOCC2)c(NC(=O)c2c(-c3ccccc3)noc2C)c1	Jurkat NFkB inh 64 | Jurkat NFkB conf inactive
CCCCOC(=O)Nc1ccc(N2CCCCC2)cc1	none (no result: H9c2 TAG inh) | Jurkat NFkB conf inactive
CC(Oc1ccc(Cl)cc1Cl)C(=O)Nc1ccncc1 (stereo not drawn)	Jurkat NFkB inh 51 (no result: Shn3 3UTR inh) | Jurkat NFkB conf inactive
CSc1ccc(/C=C/C(=O)Nc2ccccc2)cc1	none (no result: aSyn 5UTR inh) | Jurkat NFkB conf inactive
CCc1ccc(/C=N/NC(=O)c2cc(C3CC3)nc3ccccc23)s1	Jurkat NFkB inh 58 (no result: Shn3 3UTR inh) | Jurkat NFkB conf inactive
Oc1ccccc1N=Nc1nc(-c2ccccc2)c(-c2ccccc2)[nH]1	aSyn 5UTR inh 107, Shn3 3UTR inh 88, Gli-Sufu antag 93, Jurkat NFkB inh 58 | Jurkat NFkB conf 76
Cc1ccc(NS(=O)(=O)c2ccc(-c3cnc(C4CC4)o3)cc2)cc1	none (no result: H9c2 TAG inh)
Cc1ccc(COc2ccc(C)nc2[N+](=O)[O-])cc1	none | Jurkat NFkB conf inactive
COC(=O)c1ccc(NC(=O)COc2ccc(S(=O)(=O)NC(C)(C)C)cc2)cc1	none
COc1ccccc1-c1nnc2sc(-c3ccc(N(C)C)cc3)nn12	aSyn 5UTR inh 99, Jurkat NFkB inh 78 (no result: H9c2 TAG inh) | Jurkat NFkB conf inactive
Oc1[nH]c2ccccc2c1N=Nc1nc2ccccc2s1	none (no result: H9c2 TAG inh) | Jurkat NFkB conf inactive
CC(C)c1ccc(/C=N/NC(=O)c2ccccc2Cl)cc1	Jurkat NFkB inh 52 | Jurkat NFkB conf inactive
Cn1ncc2c(O/N=C(\N)c3ccc(C(C)(C)C)cc3)ncnc21	aSyn 5UTR inh 104, H9c2 TAG inh 86, Jurkat NFkB inh 101 | Jurkat NFkB conf inactive
O=C(COc1ccc2ccccc2c1)NCCn1ccc2ccccc21	none
CCOCCCNC(=O)c1cc2c(=O)n3cccc(C)c3nc2n1C	Jurkat NFkB inh 58 | Jurkat NFkB conf inactive
CN1/C(=C/C(=O)c2nc(S(C)(=O)=O)ncc2Cl)C(C)(C)c2ccccc21	aSyn 5UTR inh inconclusive, Shn3 3UTR inh 96, Jurkat NFkB inh 57 (no result: H9c2 TAG inh) | Jurkat NFkB conf inactive
Cn1ncc2c(N3CCN(c4ccc(Cl)c(Cl)c4)CC3)ncnc21	Jurkat NFkB inh 59 | Jurkat NFkB conf 60
COc1ccc(C2=NOC(COc3ccc4c(C)cc(=O)oc4c3)C2)c(OC)c1 (stereo not drawn)	aSyn 5UTR inh 83, Jurkat NFkB inh 51 | Jurkat NFkB conf inactive
CSc1cc(-c2ccccc2)n(Cc2ccccc2Cl)c(=O)c1C#N	Jurkat NFkB inh 64 | Jurkat NFkB conf inactive
COc1cc(/C=C(/C#N)c2nc3ccccc3[nH]2)ccc1OCC(=O)Nc1ccccc1C	Jurkat NFkB inh 53 (no result: aSyn 5UTR inh, H9c2 TAG inh) | Jurkat NFkB conf inactive
Cc1ccc(O)c(NC(=O)C2CC(c3c(F)cccc3Cl)=NO2)c1 (stereo not drawn)	Jurkat NFkB inh 51 (no result: H9c2 TAG inh) | Jurkat NFkB conf inactive

High-throughput results from PubChem BioAssay.
